# Reference: ChEMBL document CHEMBL1201862, “PubChem BioAssay data set” (2004)
# Among all 57,000 sequences or so, about 3,700 (6.5%) were called active. Cut-off read from the data, not from the text of the source: active = GI50 up to about 1.1 µM and inactive = higher. These entries were drawn from the full list. Measured potencies and affinities stand elsewhere.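 Where inhibition never reached the appropriate level, the endpoint shown equals the highest concentration tested. Otherwise, values were interpolated linearly from a five-concentration, 48-hour dose response in 96-well plates. At the GI50, growth is halved.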
# Test system: ACHN
# Assay: NCI tumour cell line growth inhibition, 48 h
row,Substance,GI50
1,"CISPLATIN, CHEMBL11359",1.22 µM
2,"cis-Bis[[(trimethylsilyl)methyl]amino]tetrachloroplatinum(IV), CHEMBL2146191",6.25 µM
3,"[Bis(aminomethyl)dimethylsilane]dichloroplatinum (II), CHEMBL2146201",12.6 µM
4,"[Bis(aminomethyl)tetramethylenesilane]dichloropaltinum(II), CHEMBL2146205",12.3 µM
5,"[Bis(aminomethyl)pentamethylenesilane]dichloropaltinum(II), CHEMBL2146202",1.63 µM
6,"mu-(1,7-nanodiamine-N,N')bis-(cis-aminedichloroplatimum (II)), CHEMBL2146215",27.8 µM
7,"[Bis(aminomethyl)ethylmethylsilane]tetrachloroplatinum(IV), CHEMBL2146192",2.67 µM
8,"[Bis(aminomethyl)pentamethylenesilane]tetrachloropaltinum(IV), CHEMBL2146204",1.79 µM
9,"[Bis(aminomethyl)tetramethylenesilane]tetrachloropaltinum(IV), CHEMBL2146189",3.69 µM
10,"[Bis(aminomethyl)dimethylsilane]tetrachloroplatinum(IV), CHEMBL2146190",4.84 µM
11,"[Bis(aminomethyl)diethylsilane]tetrachloroplatinum(IV), CHEMBL2146203",2.99 µM
